# Assay results reported in PubChem BioAssay (NCI).
# The panel holds about 79,000 compounds, 15% with a hit somewhere; the sample as a whole holds those more often. Values without a mark were called inactive. Active and inactive are the calls of the source. No stated cut-off is given here; in the data, active means growth inhibition above about 70%; inactive means the rest.
# What was measured:
# [1] = NCI Yeast Anticancer Drug Screen. Data for the rad50 strain (AID 155);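 further: 0% = growth of vehicle-only cultures of the same strain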; details: S. cerevisiae rad50 strain growth inhibition, stronger effect = higher value
# Outline: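 A DNA repair-deficient yeast mutant serves as the test organism; compound-induced growth inhibition is calculated against vehicle-treated cells.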
# [2] = NCI Yeast Anticancer Drug Screen. Data for the mec2-1 strain (AID 157); details: S. cerevisiae mec2-1 strain, stronger effect = higher value
# Outline: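 Yeast mec2-1 mutant treated with compound. Readout: growth inhibition vs vehicle controls.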
# [3] = NCI Yeast Anticancer Drug Screen. Data for the sgs1 mgt1 strain (AID 161);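 further: 0% = growth of cultures given vehicle only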; details: S. cerevisiae sgs1 mgt1 strain, stronger effect = higher value
# Outline: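 Inhibition of yeast growth, normalised to vehicle-treated controls, is reported for a strain bearing genetic alterations in DNA damage repair.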
# [4] = NCI Yeast Anticancer Drug Screen. Data for the cln2 rad14 strain (AID 165);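 further: 0% = growth equal to vehicle treated cultures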; details: S. cerevisiae cln2 rad14 strain, stronger effect = higher value
# Outline: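 cln2 rad14 yeast strain; compound exposure; growth inhibition read vs vehicle controls.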
# [5] = NCI Yeast Anticancer Drug Screen. Data for the bub3 strain (AID 167); details: S. cerevisiae bub3 mutant strain, stronger effect = higher value
# Outline: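 Inhibition values come from growth of compound-treated mutant yeast normalised to vehicle-treated controls.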
# [6] = NCI Yeast Anticancer Drug Screen. Data for the mlh1 rad18 strain (AID 175); details: S. cerevisiae mlh1 rad18 strain growth inhibition, stronger effect = higher value
# Outline: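 Yeast w/ defined DNA-repair lesions; compound exposure; growth vs vehicle controls → % inhibition.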
# [7] = at 5.0 µM (retest, dose inferred, filed as 0.5)
# [8] = at 50.0 µM (retest, dose inferred, filed as 5.0)
SMILES,"growth inhibition [1, 7] [%]","growth inhibition [1, 8]",growth inhibition ([1]; at 50.0 µM),"growth inhibition [2, 7] [%]","growth inhibition [2, 8]",growth inhibition ([2]; at 50.0 µM),"growth inhibition [3, 7] [%]","growth inhibition [3, 8]",growth inhibition ([3]; at 50.0 µM),"growth inhibition [4, 7] [%]","growth inhibition [4, 8]",growth inhibition ([4]; at 50.0 µM),"growth inhibition [5, 7] [%]","growth inhibition [5, 8]",growth inhibition ([5]; at 50.0 µM),"growth inhibition [6, 7] [%]","growth inhibition [6, 8]",growth inhibition ([6]; at 50.0 µM)
CC1(CO)CCCC2(C)C3=C(CCCC3)CCC12 (stereo not given),-102,94% (active),-3.55%,-56,96% (active),52.1%,-60,96% (active),46.1%,-60,95% (active),10.1%,-67,95% (active),42%,-108,95% (active),46.4%
O=C1C(=C2C(=O)c3ccccc3[N+]2=O)N([O-])c2ccccc21,-2,36%,69%,-6,59%,56%,-3,52%,84.3% (active),-10,15%,68%,-6,31%,57.8%,-5,56%,85.5% (active)
Brc1cccc[n+]1Cc1cc2ccccc2c2ccccc12,0,91% (active),97.2% (active),32,74% (active),97.5% (active),0,88% (active),98.6% (active),-5,70% (active),94.5% (active),-12,91% (active),97.5% (active),1,88% (active),97.9% (active)
CC(C)(C)OC(=O)N(CCCCNC(=O)OCc1ccccc1)CCCNC(=O)OCc1ccccc1,9,9%,23.1%,7,-4%,14.8%,-19,-3%,-1.15%,0,18%,-0.85%,2,-1%,-13.4%,9,9%,-57.7%
CCCCCCCCCCCCCCNCCC(=O)O,-8,99% (active),99.1% (active),23,100% (active),99.5% (active),2,98% (active),99.1% (active),-8,99% (active),99.2% (active),-6,99% (active),99.3% (active),-13,99% (active),99.3% (active)
